Only some compounds are listed: those with a hit (about 2.3% of all), similar ones and a draw of the others.
Coupling enz – counter-screen for Giardia aldolase inhibitors: coupling enzyme system | AID 2472 | activity change, negative = inhibition, % at 58.2 µM, hits read low | coupling enzyme system counterscreen, AmpLite Red fluorescence | 0.67% of 290,000 active; in the data active means activity change below about -30%
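First, compound is pin-transferred into glyceraldehyde-3-phosphate coupling-enzyme reagent at 57.5 uM final and held 10 min at RT. Next, substrate, coupling system and AmpLite Red are added. After 20 min RT, fluorescence (525/598 nm) is read.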
Tau FP inhib – inhibitors of human tau fibril formation; P10636; K18 P301L tau heparin fibrillization, Alexa594 FP, 6 h; Potency, µM (doses to about 57.7 µM), actives largely listed as inhibitors; 0.39% of 280,000 active; AID 1468; further: nearly all actives have a fitted effect of over 55% in size
Target sequence (P10636 561-689 P618L limits assumed): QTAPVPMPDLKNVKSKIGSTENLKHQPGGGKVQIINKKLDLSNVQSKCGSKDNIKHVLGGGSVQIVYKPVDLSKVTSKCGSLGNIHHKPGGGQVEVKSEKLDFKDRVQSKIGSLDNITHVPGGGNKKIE
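Recombinant K18 P301L […], labeled with Alexa 594 at 0.24 uM over 15 uM unlabeled; heparin inducer 20 uM final; 37 C, 6 hr; FP endpoint.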
Tau fluor cs – counter-screen for tau fibril formation inhibitors | tau K18 P301L Alexa594 fluorescence, heparin fibrillization | Potency, µM (doses to about 57.7 µM) | 0.93% of 280,000 active | AID 1463; further: nearly all actives have a fitted effect of over 55% in size
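Human K18 P301L tau (15 uM unlabeled plus 0.24 uM Alexa 594-labeled, final) in 100 mM sodium acetate pH 7 was mixed with compound and 20 uM heparin and incubated 6 hr at 37 C.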
USP1-UAF1 inh – inhibitors of human USP1/UAF1 deubiquitinase; O94782; recombinant USP1/UAF1, Ub-Rhodamine cleavage fluorescence; Potency, µM (series often up to 57.1 µM), most hits filed as inhibitors; 0.23% of 390,000 active; AID 743255; further: nearly all actives have a fitted effect of over 60% in size
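High-throughput fluorogenic screen: 1nM USP1/UAF1 complex, Ub-Rho substrate 150nM final, 50mM HEPES pH 7.8 with 0.5mM EDTA, 0.1 mg/ml BSA, 1mM TCEP and 0.01% Tween-20.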
Tau fibril ThT – tau fibrillization inhibition (ThT binding); P10636; recombinant tau K18 P301L, heparin-induced fibrillization, ThT fluorescence; Potency, µM (series often up to 57.4 µM), hits mostly inhibitors; 2.1% of 270,000 active; AID 1460; further: nearly all actives have a fitted effect of over 55% in size
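Using a mix of unlabeled (15 uM) and Alexa 594-labeled (0.24 uM) tau K18 P301L, heparin-triggered fibrillization over 6 hr at 37 C was scored by ThT fluorescence.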
Large screens that a line does not name were inactive; [ ] = remark or other dose. Unless noted, the call rests on the fitted dose curve; in most records, active means well fitted curve in the direction sought with a large enough effect; inconclusive means small, poorly fitted or top-dose-only effect, or another doubt; inactive means no such curve, though single readings can be large; an effect the other way counts as inactive or inconclusive.

CCN1C(c2ccccc2)=C(c2ccccc2)S/C1=C/C=C1\SC(=S)N(C)C1=O	Tau fluor cs 3.2µM[fluorescent], Tau fibril ThT inconclusive
COCCOC(=O)c1[nH]c2c(c1C)C(=O)C(C(=O)OC)C(C)C2 (configuration not stated)	Coupling enz -35.7
CCOC(=O)c1c(N2C(=O)Nc3ccccc3N2O)n[nH]c1-c1cccc(Cl)c1	none
CC(=O)[C@H]1[C@@H]2C(=O)N(c3cccc(Cl)c3)C(=O)[C@@H]2[C@H]2c3ccccc3C=CN21	Coupling enz -36, USP1-UAF1 inh 10µM, Tau fibril ThT inconclusive
O=C(Cc1ccc(Nc2nc3ccc(Br)cc3[nH]2)cc1)NCCc1cccs1	Tau FP inhib inconclusive, Tau fluor cs 16µM[quencher], Tau fibril ThT inconclusive
CC(=O)N1CC[n+]2c(-c3ccc(Cl)cc3)csc21	Tau FP inhib inconclusive, Tau fibril ThT 28µM
COc1ccc(C(=O)Oc2ccc(/C=N/NC(=O)c3ccccc3OC)cc2[N+](=O)[O-])cc1	Tau fibril ThT inconclusive
CCOc1ccc(Nc2nc(C)c(NC(=O)c3cccc(OC)c3)c(Nc3ccc(OCC)cc3)n2)cc1	Tau fluor cs 11.2µM[quencher], Tau fibril ThT inconclusive (no result: Coupling enz)
COc1ccc(C)cc1NC(=O)CCS(=O)(=O)c1ccc2c(c1)CC(=O)N2C	none (no result: Coupling enz)
O=C1NC(c2ccc(Br)cc2)Nc2sc3c(c21)CCC3 (configuration not stated)	Tau FP inhib inconclusive, Tau fibril ThT inconclusive
S=C(Nc1ccc2nc(-c3ccccn3)c(-c3ccccn3)nc2c1)N1CCOCC1	Coupling enz -41.2, Tau FP inhib inconclusive, Tau fluor cs inconclusive, Tau fibril ThT 12.6µM
CC(=O)c1ccc(N2CCN(C(=O)CCS(=O)(=O)c3ccc4c(c3)oc(=O)n4C)CC2)cc1	Tau fibril ThT inconclusive (no result: Coupling enz)
Cc1cc(/C=N/Nc2ccc([N+](=O)[O-])cn2)c(C)n1-c1ccccc1	Tau fluor cs inconclusive, Tau fibril ThT 3.55µM
Cc1ccc[n+](-c2nc([O-])sc2C=O)c1	USP1-UAF1 inh 28µM
Cc1ccc(C2CC(=O)Oc3cc(C)c(Cl)c(C)c32)cc1 (configuration not stated)	Tau fibril ThT inconclusive (no result: USP1-UAF1 inh)
COc1ccc(/C=C(\NC(=O)c2ccc(C)cc2)C(=O)Nc2ccc(C(=O)O)cc2)cc1	none (no result: Tau FP inhib, Tau fluor cs, Tau fibril ThT)
CC(=O)Oc1ccc2c(c1)O/C(=C\c1ccncc1)C2=O	USP1-UAF1 inh 28µM
O=C(O)c1ccc(N/N=C/c2ccc(OC(=O)c3cccc(Cl)c3)cc2)cc1	Tau FP inhib inconclusive, Tau fluor cs inconclusive, Tau fibril ThT 12.6µM
COc1ccc(OC)c2c(=S)c3ccccc3[nH]c12	Tau FP inhib 7.9µM, Tau fluor cs 11µM[quencher], Tau fibril ThT 4µM (no result: USP1-UAF1 inh)
CCOc1cc(N2CCOCC2)c(OCC)cc1NC(=O)COC(=O)[C@@H]1CCCN1S(=O)(=O)c1ccccc1F	Coupling enz -31
S=C(Nc1ccc2c(c1)OCO2)Nc1ccc2c(c1)OCO2	Tau FP inhib inconclusive, Tau fluor cs inconclusive, Tau fibril ThT 25µM
O=C(Nc1ccccc1)Nc1sccc1-c1nc2ccccc2s1	Tau FP inhib inconclusive, Tau fluor cs inconclusive, Tau fibril ThT inconclusive
CCOc1cc(OCC)cc(C(=O)NC(=S)Nc2cccc(C(F)(F)F)c2)c1	none
CC(C)c1ccc(C(=O)Nc2cccc3cccnc23)cc1	Tau fluor cs inconclusive, Tau fibril ThT inconclusive (no result: Coupling enz)
COc1ccc(N=C2NC(=O)/C(=C/c3ccc(O)c(OC)c3)S2)cc1	Tau fluor cs inconclusive, Tau fibril ThT 3.5µM
c1csc(CNc2ccnc(-c3ccoc3)n2)c1	none (no result: Tau FP inhib, Tau fluor cs, USP1-UAF1 inh, Tau fibril ThT)
COCCN=C1NN=C(c2ccc(NC(C)=O)cc2)CS1	Tau FP inhib inconclusive, Tau fibril ThT 28.2µM
CCN(CC)S(=O)(=O)c1ccc2c(c1)N(CC(=O)NCCc1ccccc1)C(=O)CO2	none (no result: Coupling enz)
Cc1ccc2c(=O)c3cccc(CC(=O)O)c3oc2c1C	none (no result: Tau FP inhib, Tau fluor cs, USP1-UAF1 inh, Tau fibril ThT)
